# According to PMC7862700, “An all-to-all approach to the identification of sequence-specific readers for epigenetic DNA modifications on cytosine”:
# Columns and labels:
# Assay in all cases: DAPPL (digital affinity profiling via proximity ligation, sequencing); 10 mM Tris-HCl pH 7.5, 50 mM NaCl, 1 mM DTT, 4% glycerol, room temperature, 30 min; GST-TFs on glutathione beads, 16-mer random dsDNA library, 0.1% formaldehyde crosslink after washing; high values mean tight binding
# Details in all cases: protein: recombinant; tags: N-terminal GST; dsDNA, one strand shown
# ELF3 = molecular target: T1, ELF3 (Homo sapiens, UniProt P78545 1-371)
# T1 sequence: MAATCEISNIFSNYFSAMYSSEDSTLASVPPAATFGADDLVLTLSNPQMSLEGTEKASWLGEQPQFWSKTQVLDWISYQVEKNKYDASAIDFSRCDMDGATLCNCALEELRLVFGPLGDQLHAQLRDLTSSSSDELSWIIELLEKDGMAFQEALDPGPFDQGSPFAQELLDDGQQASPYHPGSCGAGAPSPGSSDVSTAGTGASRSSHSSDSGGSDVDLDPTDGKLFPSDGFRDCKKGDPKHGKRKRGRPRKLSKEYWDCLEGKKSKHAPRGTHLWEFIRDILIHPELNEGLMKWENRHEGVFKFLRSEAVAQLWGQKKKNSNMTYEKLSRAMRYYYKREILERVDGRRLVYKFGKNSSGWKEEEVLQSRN
# Summary of the method: (§1)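 Yeast served to express human transcription factors as GST fusions, which were then captured on glutathione beads and labelled with DNA barcodes. Pooled with a tag-only sample, they were incubated with 200 nmole of a 16-mer random double-stranded DNA library for 30 min at room temperature in Tris/NaCl/DTT/glycerol buffer, washed, crosslinked with 0.1% formaldehyde, ligated by proximity, amplified by PCR and sequenced. Dividing each hexamer's read frequency for a factor by its frequency for the tag-only sample gives the binding signal.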
# ERF = molecular target: T2, ERF (Homo sapiens, UniProt P50548 1-548)
# T2 sequence: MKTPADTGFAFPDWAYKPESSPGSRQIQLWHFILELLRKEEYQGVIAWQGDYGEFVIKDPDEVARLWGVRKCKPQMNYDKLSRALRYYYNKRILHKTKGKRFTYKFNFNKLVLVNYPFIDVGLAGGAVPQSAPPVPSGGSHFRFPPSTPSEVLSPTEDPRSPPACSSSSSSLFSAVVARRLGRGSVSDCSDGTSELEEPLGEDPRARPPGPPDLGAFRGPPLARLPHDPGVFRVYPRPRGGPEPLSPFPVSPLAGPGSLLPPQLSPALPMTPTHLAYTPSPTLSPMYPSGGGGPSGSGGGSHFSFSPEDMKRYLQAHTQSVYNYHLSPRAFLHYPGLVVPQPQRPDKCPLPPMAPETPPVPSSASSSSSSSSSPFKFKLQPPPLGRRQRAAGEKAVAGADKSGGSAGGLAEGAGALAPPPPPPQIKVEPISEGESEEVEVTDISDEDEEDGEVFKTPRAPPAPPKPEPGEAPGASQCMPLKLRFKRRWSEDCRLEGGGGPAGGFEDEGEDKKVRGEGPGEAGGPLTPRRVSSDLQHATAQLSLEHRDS
# Summary of the method: as §1
# ETV7 = molecular target: T3, ETV7 (Homo sapiens, UniProt Q9Y603 1-341)
# T3 sequence: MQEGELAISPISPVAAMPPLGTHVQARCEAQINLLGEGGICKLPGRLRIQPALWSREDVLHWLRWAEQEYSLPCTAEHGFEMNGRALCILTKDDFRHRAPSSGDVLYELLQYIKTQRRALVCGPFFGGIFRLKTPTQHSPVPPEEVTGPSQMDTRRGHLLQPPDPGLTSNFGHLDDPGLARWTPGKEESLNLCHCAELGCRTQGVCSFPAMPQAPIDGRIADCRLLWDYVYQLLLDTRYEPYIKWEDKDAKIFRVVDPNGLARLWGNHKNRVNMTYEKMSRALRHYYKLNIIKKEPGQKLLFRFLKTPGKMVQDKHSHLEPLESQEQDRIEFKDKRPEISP
# Summary of the method: as §1
# ERG = molecular target: T4, ERG (Homo sapiens, UniProt P11308 1-479)
# T4 sequence: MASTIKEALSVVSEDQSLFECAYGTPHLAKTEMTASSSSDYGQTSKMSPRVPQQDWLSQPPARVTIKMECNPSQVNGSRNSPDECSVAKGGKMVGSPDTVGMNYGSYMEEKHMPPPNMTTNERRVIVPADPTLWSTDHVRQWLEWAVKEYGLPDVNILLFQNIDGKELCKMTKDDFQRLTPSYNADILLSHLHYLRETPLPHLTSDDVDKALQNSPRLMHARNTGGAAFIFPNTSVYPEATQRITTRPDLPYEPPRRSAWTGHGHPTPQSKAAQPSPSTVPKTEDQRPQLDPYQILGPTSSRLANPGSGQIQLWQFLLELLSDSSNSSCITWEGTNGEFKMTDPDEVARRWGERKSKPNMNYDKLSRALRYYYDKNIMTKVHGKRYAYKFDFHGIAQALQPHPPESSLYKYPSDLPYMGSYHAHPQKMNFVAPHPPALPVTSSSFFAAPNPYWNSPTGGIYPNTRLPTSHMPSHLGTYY
# Summary of the method: as §1
# SPIB = SPIB (Homo sapiens, UniProt Q01892 1-262)
# Summary of the method: as §1
# ELK3 = molecular target: T5, ELK3 (Homo sapiens, UniProt P41970 1-407)
# T5 sequence: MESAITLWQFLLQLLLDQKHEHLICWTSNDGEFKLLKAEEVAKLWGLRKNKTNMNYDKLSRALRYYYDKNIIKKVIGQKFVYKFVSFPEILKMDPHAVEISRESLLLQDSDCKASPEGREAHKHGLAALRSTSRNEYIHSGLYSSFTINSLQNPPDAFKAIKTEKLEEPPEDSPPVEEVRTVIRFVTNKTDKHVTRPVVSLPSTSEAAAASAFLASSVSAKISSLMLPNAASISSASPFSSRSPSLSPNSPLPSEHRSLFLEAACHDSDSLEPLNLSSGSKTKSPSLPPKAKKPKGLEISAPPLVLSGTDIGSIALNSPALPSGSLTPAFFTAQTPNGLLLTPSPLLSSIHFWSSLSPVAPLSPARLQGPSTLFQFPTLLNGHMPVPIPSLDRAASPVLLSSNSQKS
# Summary of the method: as §1
# ETV3L = molecular target: T6, ETV3L (Homo sapiens, UniProt Q6ZN32 1-361)
# T6 sequence: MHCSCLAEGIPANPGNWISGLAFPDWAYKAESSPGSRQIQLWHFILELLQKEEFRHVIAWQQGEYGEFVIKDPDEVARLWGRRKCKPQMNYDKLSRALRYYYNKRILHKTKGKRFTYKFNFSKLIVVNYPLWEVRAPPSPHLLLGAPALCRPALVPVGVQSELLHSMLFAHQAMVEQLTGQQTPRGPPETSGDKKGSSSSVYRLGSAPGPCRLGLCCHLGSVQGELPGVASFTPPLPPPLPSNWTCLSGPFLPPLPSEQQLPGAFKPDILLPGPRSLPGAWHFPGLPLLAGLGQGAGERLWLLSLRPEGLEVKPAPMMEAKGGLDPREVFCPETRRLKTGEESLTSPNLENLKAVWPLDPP
# Summary of the method: as §1
# ETS2 = molecular target: T7, ETS2 (Homo sapiens, UniProt P15036 1-469)
# T7 sequence: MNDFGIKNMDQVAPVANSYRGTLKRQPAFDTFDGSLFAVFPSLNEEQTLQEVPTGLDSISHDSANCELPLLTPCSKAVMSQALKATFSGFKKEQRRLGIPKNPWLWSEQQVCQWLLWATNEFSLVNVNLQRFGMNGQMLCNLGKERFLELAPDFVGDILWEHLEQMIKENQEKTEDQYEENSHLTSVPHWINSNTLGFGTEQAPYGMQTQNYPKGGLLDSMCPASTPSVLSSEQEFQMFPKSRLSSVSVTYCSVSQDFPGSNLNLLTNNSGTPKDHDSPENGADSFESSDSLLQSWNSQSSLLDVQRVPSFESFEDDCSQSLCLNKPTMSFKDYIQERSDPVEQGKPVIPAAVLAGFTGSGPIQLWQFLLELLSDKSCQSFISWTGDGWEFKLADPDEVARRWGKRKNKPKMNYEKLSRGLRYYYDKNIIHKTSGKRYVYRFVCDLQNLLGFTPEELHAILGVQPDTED
# Summary of the method: as §1
# EHF = molecular target: T8, EHF (Homo sapiens, UniProt Q9NZC4 1-300)
# T8 sequence: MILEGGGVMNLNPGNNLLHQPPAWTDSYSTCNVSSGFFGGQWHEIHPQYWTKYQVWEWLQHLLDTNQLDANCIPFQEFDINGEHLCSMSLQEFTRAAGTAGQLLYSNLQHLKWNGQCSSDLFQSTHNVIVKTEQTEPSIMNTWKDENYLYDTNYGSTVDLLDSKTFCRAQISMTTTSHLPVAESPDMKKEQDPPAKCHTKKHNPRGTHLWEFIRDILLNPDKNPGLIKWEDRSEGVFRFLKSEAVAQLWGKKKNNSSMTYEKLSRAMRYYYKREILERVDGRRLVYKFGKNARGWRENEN
# Summary of the method: as §1
# ELF5 = molecular target: T9, ELF5 (Homo sapiens, UniProt Q9UKW6-2 1-255)
# T9 sequence: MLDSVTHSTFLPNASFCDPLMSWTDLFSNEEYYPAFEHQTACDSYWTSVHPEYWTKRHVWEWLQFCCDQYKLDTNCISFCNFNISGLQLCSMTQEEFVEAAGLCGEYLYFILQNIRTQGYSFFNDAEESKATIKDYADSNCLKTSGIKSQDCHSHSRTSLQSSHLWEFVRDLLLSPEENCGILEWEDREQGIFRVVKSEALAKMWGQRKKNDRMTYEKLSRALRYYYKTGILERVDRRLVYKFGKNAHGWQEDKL
# Summary of the method: as §1
# SPI1 = SPI1 (Homo sapiens, UniProt P17947 1-270)
# Summary of the method: as §1
# ETV1 = ETV1 (Homo sapiens, UniProt P50549 1-477)
# Summary of the method: as §1
# GABPA = molecular target: T10, GABPA (Homo sapiens, UniProt Q06546 1-454)
# T10 sequence: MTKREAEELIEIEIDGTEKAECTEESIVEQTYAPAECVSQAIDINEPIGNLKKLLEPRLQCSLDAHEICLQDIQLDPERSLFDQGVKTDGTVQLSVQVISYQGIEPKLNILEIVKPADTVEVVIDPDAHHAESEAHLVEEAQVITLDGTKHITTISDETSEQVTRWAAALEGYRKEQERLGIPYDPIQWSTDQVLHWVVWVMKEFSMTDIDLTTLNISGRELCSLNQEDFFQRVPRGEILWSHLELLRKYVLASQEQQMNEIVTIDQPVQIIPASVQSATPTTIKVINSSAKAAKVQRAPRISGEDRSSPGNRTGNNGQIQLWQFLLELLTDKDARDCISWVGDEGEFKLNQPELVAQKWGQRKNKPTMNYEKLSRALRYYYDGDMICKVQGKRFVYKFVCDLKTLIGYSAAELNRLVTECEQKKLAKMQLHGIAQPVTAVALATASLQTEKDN
# Summary of the method: as §1
# Sequence of ETV1 (P50549 whole entry): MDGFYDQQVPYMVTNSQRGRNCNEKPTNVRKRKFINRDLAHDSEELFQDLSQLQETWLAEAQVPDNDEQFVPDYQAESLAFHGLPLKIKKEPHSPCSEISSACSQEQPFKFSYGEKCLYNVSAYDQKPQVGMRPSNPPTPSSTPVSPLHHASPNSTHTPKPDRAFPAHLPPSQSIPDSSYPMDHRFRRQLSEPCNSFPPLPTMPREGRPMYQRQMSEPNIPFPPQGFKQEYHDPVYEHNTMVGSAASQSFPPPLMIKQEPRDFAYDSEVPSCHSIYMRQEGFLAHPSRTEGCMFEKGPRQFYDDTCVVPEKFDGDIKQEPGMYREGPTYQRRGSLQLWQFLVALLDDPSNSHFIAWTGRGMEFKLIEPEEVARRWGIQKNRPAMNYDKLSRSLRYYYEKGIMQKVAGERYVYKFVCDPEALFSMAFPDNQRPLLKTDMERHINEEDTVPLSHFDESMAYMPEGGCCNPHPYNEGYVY
# Sequence of SPIB (Q01892 whole entry): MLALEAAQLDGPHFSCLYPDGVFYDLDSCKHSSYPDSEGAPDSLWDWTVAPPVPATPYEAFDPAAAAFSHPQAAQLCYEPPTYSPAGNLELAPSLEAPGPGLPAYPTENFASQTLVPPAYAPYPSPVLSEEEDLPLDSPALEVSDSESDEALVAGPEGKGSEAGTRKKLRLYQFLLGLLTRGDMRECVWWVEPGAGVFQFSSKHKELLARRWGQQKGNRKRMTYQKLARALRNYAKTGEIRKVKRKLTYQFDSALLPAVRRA
sequence,measurement,setting,value
GAAAGG,binding signal,ELF3,"1.03 fold enrichment (6-mer frequency, TF over GST control)"
same,binding signal,ERF,"1 fold enrichment (6-mer frequency, TF over GST control)"
same,binding signal,ETV7,"1.02 fold enrichment (6-mer frequency, TF over GST control)"
AAGACA,binding signal,ERG,"1 fold enrichment (6-mer frequency, TF over GST control)"
same,binding signal,SPIB,"1.02 fold enrichment (6-mer frequency, TF over GST control)"
same,binding signal,ELK3,"1.01 fold enrichment (6-mer frequency, TF over GST control)"
same,binding signal,ERF,"1.07 fold enrichment (6-mer frequency, TF over GST control)"
same,binding signal,ETV3L,"1.01 fold enrichment (6-mer frequency, TF over GST control)"
same,binding signal,ETS2,"1.01 fold enrichment (6-mer frequency, TF over GST control)"
same,binding signal,ETV7,"1.04 fold enrichment (6-mer frequency, TF over GST control)"
CGGTAA,binding signal,EHF,"1.01 fold enrichment (6-mer frequency, TF over GST control)"
same,binding signal,ELF5,"1.05 fold enrichment (6-mer frequency, TF over GST control)"
AAGGGG,binding signal,SPI1,"1.36 fold enrichment (6-mer frequency, TF over GST control)"
same,binding signal,ELK3,"1.05 fold enrichment (6-mer frequency, TF over GST control)"
same,binding signal,ETV1,"1.07 fold enrichment (6-mer frequency, TF over GST control)"
GACGAT,binding signal,ERF,"1.02 fold enrichment (6-mer frequency, TF over GST control)"
same,binding signal,ETV7,"1 fold enrichment (6-mer frequency, TF over GST control)"
GTATAG,binding signal,ETV3L,"1 fold enrichment (6-mer frequency, TF over GST control)"
GGGCTG,binding signal,GABPA,"1.03 fold enrichment (6-mer frequency, TF over GST control)"
same,binding signal,ERF,"1.03 fold enrichment (6-mer frequency, TF over GST control)"
same,binding signal,ETV3L,"1.03 fold enrichment (6-mer frequency, TF over GST control)"
same,binding signal,ETV7,"1.05 fold enrichment (6-mer frequency, TF over GST control)"
